High-throughput results (PubChem BioAssay)
In the library only some 2.4% were active in any assay of this set; here they are far more common.
Cruzain inh Det = blocks cruzain activity in presence of Triton detergent; P25779; purified cruzain, Z-FR-AMC fluorescence, 0.01% Triton; Potency, µM, without a hit: max response, negative = inhibition, hits mostly inhibitors; hit rate 0.43% among 200,000; AID 1478;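 also: plate controls were neutral wells for no effect and buffer without enzyme for full effect; nearly all actives have a fitted effect of over 40% in size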
Target sequence (P25779 123-467 limits assumed): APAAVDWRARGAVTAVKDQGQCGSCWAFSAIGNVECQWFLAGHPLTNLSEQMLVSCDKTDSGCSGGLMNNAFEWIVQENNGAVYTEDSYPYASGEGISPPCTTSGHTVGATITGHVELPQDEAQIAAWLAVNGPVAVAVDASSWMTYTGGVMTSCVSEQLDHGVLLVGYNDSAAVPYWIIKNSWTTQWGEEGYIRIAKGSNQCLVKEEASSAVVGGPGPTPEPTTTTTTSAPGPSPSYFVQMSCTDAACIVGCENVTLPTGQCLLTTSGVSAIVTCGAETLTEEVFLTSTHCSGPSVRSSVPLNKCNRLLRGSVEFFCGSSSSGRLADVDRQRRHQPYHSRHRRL
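Read-out: AMC fluorescence (360 nm excitation, 450 nm emission), four reads over 2 min, first-to-third difference used. Conditions: cruzain 1.5 nM, Z-FR-AMC 2 uM, pH 5.5 acetate, 5 mM DTT, 0.01% Triton X-100.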
Cruzain noTriton = blocks cruzain activity in detergent-free assay | Potency, µM, without a hit: max response, negative = inhibition, hits mostly inhibitors | P25779 | purified cruzain, Z-FR-AMC fluorescence, no detergent | hit rate 2.3% among 200,000;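 also: plate controls were enzyme without inhibitor for no effect and buffer without enzyme for full effect; nearly all actives have a fitted effect of over 40% in size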
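Detergent-free condition (0.00005% Triton X-100) in acetate buffer pH 5.5 with DTT. 1.5 nM enzyme and compound were pre-mixed 15 min, then 2 uM Z-FR-AMC substrate added; reaction progress from fluorescence change between first and third reads (60 s).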
Numbers without * were called inactive; ? = inconclusive. Calls follow the shape of the dose curve; as a rule, active = well fitted curve in the direction sought with a large enough effect; inconclusive = small, poorly fitted or top-dose-only effect, or another doubt; inactive = no such curve, though single readings can be large; an effect the other way counts as inactive or inconclusive. Potency is read from the fitted curve at half-maximal effect.

SMILES	Cruzain inh Det	Cruzain noTriton
COc1ccc(Cl)cc1Nc1nc(-c2sc(NC(=O)c3ccccc3)nc2C)cs1	2%	6.3µM*
CC(C)C(=O)Nc1ccc2nc(SCCOc3ccccc3)sc2c1	-1%	0%
COc1ccc(OC)c(CCNC(=O)CS(=O)(=O)Cc2nc(-c3cccc(Cl)c3)oc2C)c1	-9%	?
O=C1OCCN1C(=O)[C@H]1[C@H](c2ccccc2)C(c2ccccc2)=NN1c1ccc(Br)cc1	-5%	20µM*
O=C(Nc1ccc2oc(-c3ccc4ccccc4c3)nc2c1)c1ccc(Cl)c(Cl)c1	0%	-3%
COc1ccc(NC(=O)c2cc(-c3ccccc3OC)on2)cc1	-6%	-10%
CC(C)c1ccc(/C=C(\C#N)c2nc(-c3ccc(O)cc3)cs2)cc1	7%	?
CC(=O)c1nn(-c2cccc(Br)c2)cc1C(=O)c1ccc(Br)cc1	4%	13µM*
O=C(NCc1ccc2c(c1)CCN2C(=O)c1ccccc1)c1cc2ccccc2[nH]1	5%	?
CCSc1nnc([C@H](Cc2ccccc2)NC(=O)OC(C)(C)C)o1	-8%	-4%
COc1ccc(C(CC(=O)Nc2cc(Cl)c(OC)cc2OC)N2Cc3ccccc3C2=O)cc1 (stereo not given)	-8%	7%
CCOC(=O)Nc1ccc2c(CN3C(=O)NC4(CCCC4)C3=O)cc(=O)oc2c1	-23%	-8%
Nc1c(-c2cccs2)cnn1-c1nc(-c2ccc(F)cc2)cs1	6%	-21%
N#Cc1cc(-c2ccccc2)nnc1Sc1ccccc1	0%	25µM*
CCOC(=O)c1cc(-c2ccccc2)sc1NC(=O)CN1C(=O)NC(CC)(c2ccc(F)cc2)C1=O (stereo not given)	1%	10µM*
Cc1ccc(Cn2c(SCC(C)C)nc3c2c(=O)[nH]c(=O)n3C)cc1	1%	10µM*
Cc1cccc(C(=O)Nc2ccc(N3CC=C(c4ccccc4C)CC3)c(C(=O)O)c2)c1	1%	-10%
CC1=NN(C(N)=S)C(=O)C1N=Nc1c(C)cc(C)cc1C (stereo not given)	-27%	13µM*
Cc1cccc(Cn2cc3c(=O)n(CC(=O)Nc4cccc(C)c4C)nc-3c3cc(F)ccc32)c1	-2%	-1%
Cc1ccc(Cn2ccc(NC(=O)c3cc4nc5c(c(C(F)(F)F)n4n3)CCc3ccccc3-5)n2)cc1	3%	0%
CCn1c(C(=O)NCc2ccc(F)cc2)cc2oc3ccccc3c21	-9%	-5%
CCN(CC)S(=O)(=O)c1ccc(Cl)c(NC(=O)COC(=O)c2c(C)noc2C)c1	0%	3%
O=C1NC(=O)/C(=C\c2ccccc2Oc2ccc(F)c(F)c2)S1	-7%	25µM*
CCn1c(=N)c(C(=O)NCc2ccccc2)cc2c(=O)n3cc(C)ccc3nc21	0%	-3%
Cc1cccc(C(=O)Nc2sc3c(c2C#N)CCCCC3)c1	3%	?
SMILES	Cruzain inh Det	Cruzain noTriton
Cc1ccc(C(=O)OCC(=O)Nc2sc3c(c2C#N)CCC3)cc1	-1%	20µM*
COC(=O)c1ccccc1NC(=O)CSc1nc2sc3c(c2c(=O)[nH]1)CCCC3	-5%	-14%
CCOC(=O)c1c(C)[nH]c(C)c1S(=O)(=O)N(C)CC(=O)Nc1ccc(OC)cc1	2%	-3%
O=C(COC(=O)c1cccs1)Nc1ccccc1	2%	-1%
Cc1ccc(NS(=O)(=O)c2ccc3[nH]c4c(c3c2)CCCCCC4)cc1	-6%	-25%
Cc1ccc(S(=O)(=O)Nc2cc3c(C(=O)OCc4ccccc4)c(C)oc3c3ccccc23)cc1	-3%	7.9µM*
CC1CCN(c2ccc(-c3cccc(NS(=O)(=O)c4ccc(Cl)s4)c3)nn2)CC1	-5%	-28%
CCOC(=O)Nc1ccc2c(CN3CCN(S(=O)(=O)c4ccccc4)CC3)cc(=O)oc2c1	-1%	13µM*
Cc1ccc(C(=O)c2sc3nsc(C)c3c2N)cc1	-4%	-5%
Cc1ccccc1C(=O)Nc1ccc(C(=O)NNC(=O)CCCOc2ccc(Cl)cc2Cl)cc1	3%	10µM*
CCc1ccc(CNCc2c(C(=O)O)c(C)n(Cc3c(F)cccc3Cl)c2C)cc1	-5%	?
CCN(CC)S(=O)(=O)c1ccc(Cl)c(NC(=O)COC(=O)c2cc(-c3ccccc3Cl)nc3ccccc23)c1	-4%	10µM*
C=CCN(CC=C)S(=O)(=O)c1ccc(NC(=S)NC(=O)c2ccco2)cc1	-3%	4%
Cc1ccc(CO/N=C\Cc2snc(Sc3ncc(C(F)(F)F)cc3Cl)c2C#N)cc1	-8%	4µM*
CN(Cc1cc(Br)cc(Br)c1N)C1CCCCC1	-3%	-2%
CCc1cccc(NC(=O)Cn2c(C(=O)OC)cc3sc(Cl)cc32)c1	0%	11%
O=C(Nc1ccc(Cl)c(Cl)c1)C1CC(=O)N(c2ccc(Br)cc2)C1 (stereo not given)	-9%	20µM*
CCCn1c2ccccc2c2nnc(SC(CC)C(=O)Nc3sc4c(c3C#N)CCCC4)nc21 (stereo not given)	0%	10µM*
COc1cc(NC(=O)Cn2nc3c(cc2=O)CC(C)CC3)cc(OC)c1OC (stereo not given)	-2%	-7%
COc1ccc(-c2cc(C(F)(F)F)nc(SCC(=O)NCC(C)C)n2)cc1OC	0%	23%
Cc1cc2ccccc2n1CCNC(=O)C1CCCC1	4%	-6%
COc1cc(-c2noc(-c3ccc(NC4CCCCC4)c([N+](=O)[O-])c3)n2)cc(OC)c1OC	-12%	?
CCCSc1nc2c([nH]c3ccccc32)c(=O)n1C	0%	-4%
Cc1ccc(NC(=O)Cn2ncc3c4ccccc4n(Cc4ccccc4)c3c2=O)cc1Cl	-4%	-15%
COc1cc(OC)c(Nc2cc(C)nc3ncnn23)cc1Cl	-3%	-5%
SMILES	Cruzain inh Det	Cruzain noTriton
CCc1ccc(/C=C2\SC(=S)N(CCCC(=O)Nc3ccccn3)C2=O)cc1	0%	-25%
O=C(O)CSc1nnnn1-c1ccc2c(c1)OCCO2	-8%	-5%
N#CC1=C(N)n2c(s/c(=C\c3ccco3)c2=O)=C(C#N)C1c1ccco1 (stereo not given)	-9%	-25%
Cc1cccc(-n2c(=O)c3c(c4cc(C)ccc4n3C)n(CC(=O)N3CCCC3)c2=O)c1	2%	-11%
COc1ncc2nc(-c3ccccc3)c(=O)n(C[C@H]3CCCO3)c2n1	-11%	-6%
CC1(c2ccccc2)CC(C)(C)N2C(=O)/C(=C3\SC(=S)NC3=O)c3cccc1c32 (stereo not given)	-10%	7.9µM*
Cc1cc(NC(=O)c2ccc3nc(-c4ccccc4)c(-c4ccccc4)nc3c2)no1	-5%	-21%
O=C(NCc1cccnc1)c1sc2cc(Cl)ccc2c1Cl	-11%	0%
Cc1ccc(-c2cc(-c3ccc(Cl)cc3)c(C#N)c(N)n2)o1	0%	?
Cc1cccc(C(=O)N2CCc3cc(-c4nc(NC(=O)Cn5nnc6ccccc6c5=O)sc4C)ccc32)c1	-4%	10µM*
